Test results taken from PubChem BioAssay (EPA / NIEHS).
Records with an inconclusive call do not appear. Some structures have more than one record in an assay (separate samples or runs), and their calls can disagree. The source made the active and inactive calls. How the source made its calls, unless noted: active means hit-call score of the fitted dose curve at least 0.9, where 1 is the maximum; inconclusive means response in the unintended direction; inactive means score below 0.9.

Legend:
[1] = ATG_CMV_CIS: Attagene CIS-FACTORIAL HepG2 Assay for human CMV (Internal Marker) (AID 2282928; active means hit-call score of the fitted dose curve at least 0.9, where 1 is the maximum; inactive means score below 0.9;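 further: endpoint acts as a background internal control marker rather than a target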); conditions: HepG2 CMV promoter reporter, transcription factor profiling; actives raise or lower the signal
Summary of the method: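 CMV internal-marker background readout in transiently transfected HepG2 cells bearing cis-regulated reporter units. Reporter mRNA is measured 24 h after dosing by RT-PCR and capillary electrophoresis, with bidirectional fitting against DMSO.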

[2] = ATG_AP_1_CIS: Attagene CIS-FACTORIAL HepG2 Assay for human Activator Protein 1 (AP-1) (AID 2282931; active means hit-call score of the fitted dose curve at least 0.9, where 1 is the maximum; inactive means score below 0.9); conditions: HepG2 Attagene cis-factorial AP-1 reporter mRNA; actives raise or lower the signal
Summary of the method: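 Endogenous transcription-factor activity in human HepG2 liver cells is read through a cis-promoter reporter transcript, sampled 24 h after dosing. Detection uses RT-PCR with capillary electrophoresis; values come from bidirectional fitting relative to DMSO.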

[3] = ATG_EGR_CIS: Attagene CIS-FACTORIAL HepG2 Assay for human Early Growth Response 1 (EGR1) (AID 2282938; active means hit-call score of the fitted dose curve at least 0.9, where 1 is the maximum; inactive means score below 0.9); conditions: HepG2 Attagene CIS-FACTORIAL EGR reporter mRNA; actives raise or lower the signal
Summary of the method: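 Endogenous TF activity in HepG2 liver cells was gauged through cis-promoter reporter constructs transiently transfected. After 24 h dosing, reporter mRNA was quantified by RT-PCR and capillary electrophoresis, and curves fitted in both directions versus DMSO.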

[4] = ATG_ISRE_CIS: Attagene CIS-FACTORIAL HepG2 Assay for human Interferon Regulatory Factor 1 (IRF1) binding to an Interferon-Stimulated Response Element (ISRE) (AID 2282948; active means hit-call score of the fitted dose curve at least 0.9, where 1 is the maximum; inactive means score below 0.9); conditions: HepG2 ISRE cis-reporter (Attagene), mRNA transcription readout; actives raise or lower the signal
Summary of the method: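 Transiently transfected HepG2 cells carrying cis-element reporter units, dosed 24 hours. Reporter mRNA quantified by RT-PCR, fluorescent primer extension, HpaI digestion and capillary electrophoresis. Bidirectional fitting relative to DMSO.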

[5] = ATG_M_06_CIS: Attagene CIS-FACTORIAL HepG2 Assay for M06 Transcription Factor (Internal Marker) (AID 2282950; active means hit-call score of the fitted dose curve at least 0.9, where 1 is the maximum; inactive means score below 0.9); conditions: HepG2 Attagene CIS-FACTORIAL M06 internal marker reporter; actives raise or lower the signal
Summary of the method: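 Read-out is fluorescence of labelled reporter cDNA fragments resolved by capillary electrophoresis after RT-PCR. Cells: HepG2 carrying transfected cis-promoter reporter units, treated 24 h. Gain or loss of signal fitted relative to DMSO.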

[6] = ATG_TAL_CIS: Attagene CIS-FACTORIAL HepG2 Assay for human TAL Basal Promoter (AID 2282966; active means hit-call score of the fitted dose curve at least 0.9, where 1 is the maximum; inactive means score below 0.9;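 further: background control endpoint measuring basal TAL promoter reporter mRNA not a specific factor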); conditions: HepG2 Attagene cis-factorial TAL promoter reporter; actives raise or lower the signal
Summary of the method: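 In this cell-based multiplex, HepG2 liver cells bearing cis-promoter reporter constructs are dosed for 24 hours. Total RNA is reverse-transcribed and amplified, labelled fragments are sized by capillary electrophoresis, and signal changes are fitted bidirectionally versus DMSO.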

[7] = ATG_M_19_TRANS: Attagene TRANS-FACTORIAL HepG2 Assay for M19 Transcription Factor (Internal Marker) (AID 2282974); conditions: HepG2 Attagene TRANS-FACTORIAL M19 internal marker reporter
Summary of the method: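 Cells: human HepG2, transiently transfected with multiplexed reporter transcription units. Exposure: 24 h. Detection: RT-PCR of reporter mRNA with capillary electrophoresis. Analysis: gain-of-signal vs DMSO.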

[8] = target: Hepatocyte nuclear factor 4-alpha (Homo sapiens) (UniProt P41235); test: ATG_HNF4a_TRANS: Attagene TRANS-FACTORIAL HepG2 Assay for human Hepatocyte Nuclear Factor 4 alpha (HNF4a) (AID 2282982); conditions: HepG2 HNF4a transactivation reporter, mRNA readout
Summary of the method: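 Cells used were human HepG2, transiently carrying GAL4-UAS reporter units read out against exogenous NR-GAL4 chimeras. Reporter transcript levels after 24 h dosing were quantified by fluorescent RT-PCR and capillary electrophoresis.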

[9] = ATG_NRF2_ARE_CIS: Attagene CIS-FACTORIAL HepG2 Assay for human Nuclear Factor Erythroid 2 Related Factor 2 (NFR2) response to Antioxidant Response Elements (ARE) (AID 2282992; active means hit-call score of the fitted dose curve at least 0.9, where 1 is the maximum; inactive means score below 0.9); conditions: HepG2 Attagene ARE/NRF2 reporter, transcription factor activity; actives raise or lower the signal
Summary of the method: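 HepG2 cells transiently transfected with multiplexed cis-element reporter constructs, 24 h after chemical dosing; reporter mRNA quantified by RT-PCR, fluorescent primer extension, HpaI digestion and capillary electrophoresis. Bidirectional fit relative to DMSO.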

[10] = target: human Peroxisome Proliferator-activated Receptor delta (PPARd), PPARD (gene 5467) (UniProt Q03181); test: ATG_PPARd_TRANS: Attagene TRANS-FACTORIAL HepG2 Assay for human Peroxisome Proliferator-activated Receptor delta (PPARd) (AID 2283002)
Summary of the method: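 Multiplexed trans-activation format: HepG2 liver cells expressing exogenous NR-Gal4 chimeras and GAL4-UAS reporters were exposed for 24 h. Reporter mRNA was detected by RT-PCR with capillary electrophoresis fluorescence; activity fitted as gain of signal relative to DMSO.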

[11] = target: Nuclear receptor subfamily 1 group I member 2 (Homo sapiens) (UniProt O75469); test: ATG_PXR_TRANS: Attagene TRANS-FACTORIAL HepG2 Assay for human Pregnane X Receptor (PXR) (AID 2283008)
Summary of the method: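 HepG2 cells transiently transfected with GAL4-UAS reporter units and PXR-Gal4 chimera, exposed 24 h. Reporter mRNA quantified by RT-PCR, fluorescent labelling, HpaI digestion and capillary electrophoresis; gain of signal vs DMSO.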

[12] = target: human Thyroid Receptor alpha (THRa1), THRA (gene 7067) (UniProt P10827); test: ATG_THRa1_TRANS: Attagene TRANS-FACTORIAL HepG2 Assay for human Thyroid Receptor alpha (THRa1) (AID 2283014)
Summary of the method: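 Transient HepG2 transfection, NR-Gal4 chimera driving GAL4-UAS reporters; 24 h compound exposure; total RNA, oligo(dT) RT, PCR, fluorescent primer extension, capillary electrophoresis. Upward direction vs DMSO control.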

[13] = TOX21_p53_BLA_p3_viability: Viability Assessment in the Tox21 HCT-116 p53 Agonism Beta-lactamase Assay, Phase 3 (AID 2283593);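 further: cells exposed to compound for 16 h before reading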
Summary of the method: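 HCT-116 cells (4000/well) rested 5 h at 37C, then got DMSO compounds by pin tool (217-fold dilution) for 16 h at 37C, 5% CO2. After the bla read, CellTiter-Glo was added and luminescence read at 30 min, room temperature.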

[14] = target: Cellular tumor antigen p53 (Homo sapiens) (UniProt P04637); test: TOX21_p53_BLA_p5_ratio: Tox21 HCT-116 p53 Agonism Beta-lactamase Assay, Ratio, Phase 5 (AID 2283599)
Summary of the method: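 HCT-116 cells carrying a p53-inducible beta-lactamase reporter were seeded at 4000 cells/well and dosed after 5 h with compound in DMSO (217-fold dilution). After 16 h at 37C, CCF4-AM substrate was added for 2 h, and the 460/530 nm emission ratio was scored as gain-of-signal versus DMSO.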

[15] = TOX21_p53_BLA_p5_viability: Viability Assessment in the Tox21 HCT-116 p53 Agonism Beta-lactamase Assay, Phase 5 (AID 2283600)
Summary of the method: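 Compounds, pinned from DMSO at 217-fold dilution, were left on the cells for 16 h. The viability endpoint was ATP content measured by CellTiter-Glo luminescence, where falling signal reflects cytotoxicity.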

[16] = ACEA_ER_AUC_viability: ACEA Biosciences xCELLigence Real-Time Cell Analysis on Estrogen Receptor Agonism for Viability (AID 2283782);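 further: continuous compound exposure with impedance area under curve over 80 h; hit means loss of impedance signal meaning reduced cell growth or viability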
Summary of the method: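 T-47D human breast cells in phenol red-free RPMI1640 with 10% charcoal-stripped FBS were dosed with an 8-point 1:4 dilution series from 100 uM top final concentration, in duplicate. Impedance-based growth was followed for 80 h; AUC analysed versus DMSO.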

[17] = ATG_PBREM_CIS: Attagene CIS-FACTORIAL HepG2 Assay for human Phenobarbital-responsive Enhancer Module (PBREM) (AID 2282955; active means hit-call score of the fitted dose curve at least 0.9, where 1 is the maximum; inactive means score below 0.9); conditions: HepG2 PBREM cis-reporter, Attagene multiplexed transcription; actives raise or lower the signal
Summary of the method: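 Fluorescence of labelled reporter cDNA fragments, resolved by capillary electrophoresis, gives mRNA induction in transfected HepG2 cells treated for 24 h; DMSO serves as negative control and baseline.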

[18] = ATG_M_06_TRANS: Attagene TRANS-FACTORIAL HepG2 Assay for M06 Transcription Factor (Internal Marker) (AID 2282983); conditions: HepG2 Attagene TRANS M06 internal marker reporter
Summary of the method: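 After a 24 h chemical treatment of transfected HepG2, RNA underwent DNase I treatment, reverse transcription and reporter-specific PCR; labelled, HpaI-digested products were sized by capillary electrophoresis. Signal increase relative to DMSO defined activity.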

[19] = target: Hepatocyte nuclear factor 6 (Homo sapiens) (UniProt Q9UBC0); test: ATG_HNF6_CIS: Attagene CIS-FACTORIAL HepG2 Assay for human Hepatocyte Nuclear Factor 6 (HNF6) (AID 2282952; active means hit-call score of the fitted dose curve at least 0.9, where 1 is the maximum; inactive means score below 0.9); conditions: HepG2 Attagene cis-factorial HNF6 reporter transcription; actives raise or lower the signal
Summary of the method: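 Transiently transfected HepG2 cells expressing cis-regulated reporter transcription units were exposed to chemical for 24 h in a 24-well format. Reporter transcript abundance was determined by fluorescence capillary electrophoresis.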

Measured: AC50

Cellular tumor antigen p53 (Homo sapiens), sequence (P04637 whole entry, looked up): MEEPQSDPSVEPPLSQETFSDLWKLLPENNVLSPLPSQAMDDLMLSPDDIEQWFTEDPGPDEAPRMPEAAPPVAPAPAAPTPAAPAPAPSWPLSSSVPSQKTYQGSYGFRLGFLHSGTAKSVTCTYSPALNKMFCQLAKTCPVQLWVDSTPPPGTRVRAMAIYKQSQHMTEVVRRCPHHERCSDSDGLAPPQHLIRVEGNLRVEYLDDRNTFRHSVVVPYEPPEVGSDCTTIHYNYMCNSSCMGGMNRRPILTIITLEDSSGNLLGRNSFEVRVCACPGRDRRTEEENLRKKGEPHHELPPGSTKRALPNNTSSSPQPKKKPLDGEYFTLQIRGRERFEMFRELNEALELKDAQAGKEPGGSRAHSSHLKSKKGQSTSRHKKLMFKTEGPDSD
Hepatocyte nuclear factor 4-alpha (Homo sapiens), sequence (P41235 whole entry, looked up, the tested form may be a part): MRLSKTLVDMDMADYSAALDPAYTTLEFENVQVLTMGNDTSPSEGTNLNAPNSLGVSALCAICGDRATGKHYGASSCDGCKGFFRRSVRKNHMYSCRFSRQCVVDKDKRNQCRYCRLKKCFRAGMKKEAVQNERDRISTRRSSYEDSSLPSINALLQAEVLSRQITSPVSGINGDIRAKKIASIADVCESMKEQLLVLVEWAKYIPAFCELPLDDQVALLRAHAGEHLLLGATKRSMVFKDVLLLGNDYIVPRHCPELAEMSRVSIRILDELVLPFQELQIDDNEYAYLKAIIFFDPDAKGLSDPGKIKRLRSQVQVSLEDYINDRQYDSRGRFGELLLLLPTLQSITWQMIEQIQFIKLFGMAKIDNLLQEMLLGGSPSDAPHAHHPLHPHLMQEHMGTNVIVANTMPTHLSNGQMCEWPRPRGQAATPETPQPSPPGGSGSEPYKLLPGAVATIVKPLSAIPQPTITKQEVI
human Peroxisome Proliferator-activated Receptor delta (PPARd), PPARD (gene 5467), sequence (Q03181 whole entry, looked up, the tested form may be a part): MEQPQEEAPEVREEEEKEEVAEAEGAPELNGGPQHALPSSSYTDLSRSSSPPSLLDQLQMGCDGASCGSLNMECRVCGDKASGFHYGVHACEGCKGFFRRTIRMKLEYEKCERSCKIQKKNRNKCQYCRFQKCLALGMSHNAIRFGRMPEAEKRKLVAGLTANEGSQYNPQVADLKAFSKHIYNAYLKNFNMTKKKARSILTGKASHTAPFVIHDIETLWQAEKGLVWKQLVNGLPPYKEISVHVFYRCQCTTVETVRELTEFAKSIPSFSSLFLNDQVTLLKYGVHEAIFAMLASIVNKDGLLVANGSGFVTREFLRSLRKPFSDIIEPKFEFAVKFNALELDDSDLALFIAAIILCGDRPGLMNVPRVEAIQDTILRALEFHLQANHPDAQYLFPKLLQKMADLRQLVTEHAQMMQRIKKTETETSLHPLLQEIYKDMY
human Thyroid Receptor alpha (THRa1), THRA (gene 7067), sequence (P10827 whole entry, looked up, the tested form may be a part): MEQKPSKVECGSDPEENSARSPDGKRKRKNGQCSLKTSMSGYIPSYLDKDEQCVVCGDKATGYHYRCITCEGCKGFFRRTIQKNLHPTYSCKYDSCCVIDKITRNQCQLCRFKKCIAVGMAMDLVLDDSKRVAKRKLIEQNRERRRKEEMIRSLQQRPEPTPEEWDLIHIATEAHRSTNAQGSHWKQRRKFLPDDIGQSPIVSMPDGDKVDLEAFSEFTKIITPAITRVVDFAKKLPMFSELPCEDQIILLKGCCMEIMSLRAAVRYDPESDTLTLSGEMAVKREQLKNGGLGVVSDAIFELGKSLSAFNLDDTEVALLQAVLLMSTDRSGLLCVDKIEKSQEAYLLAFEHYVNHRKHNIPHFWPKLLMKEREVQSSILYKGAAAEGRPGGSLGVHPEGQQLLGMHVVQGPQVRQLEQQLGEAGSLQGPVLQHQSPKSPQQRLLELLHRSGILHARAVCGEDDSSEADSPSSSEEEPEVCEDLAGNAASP
Hepatocyte nuclear factor 6 (Homo sapiens), sequence (Q9UBC0 whole entry, looked up): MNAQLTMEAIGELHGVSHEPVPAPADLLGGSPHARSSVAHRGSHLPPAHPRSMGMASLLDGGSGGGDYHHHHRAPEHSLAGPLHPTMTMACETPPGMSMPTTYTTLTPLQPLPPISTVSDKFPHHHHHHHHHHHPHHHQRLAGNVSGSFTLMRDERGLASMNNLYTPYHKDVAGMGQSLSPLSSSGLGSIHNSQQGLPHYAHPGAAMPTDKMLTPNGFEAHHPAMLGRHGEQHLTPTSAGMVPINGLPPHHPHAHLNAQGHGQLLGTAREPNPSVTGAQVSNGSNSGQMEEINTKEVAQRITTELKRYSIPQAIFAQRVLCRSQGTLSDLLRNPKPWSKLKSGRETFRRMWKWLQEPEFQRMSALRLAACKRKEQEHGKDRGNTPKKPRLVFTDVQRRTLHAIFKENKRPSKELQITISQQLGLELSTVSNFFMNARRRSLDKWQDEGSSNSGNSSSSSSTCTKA
Nuclear receptor subfamily 1 group I member 2 (Homo sapiens), sequence (O75469 whole entry, looked up, the tested form may be a part): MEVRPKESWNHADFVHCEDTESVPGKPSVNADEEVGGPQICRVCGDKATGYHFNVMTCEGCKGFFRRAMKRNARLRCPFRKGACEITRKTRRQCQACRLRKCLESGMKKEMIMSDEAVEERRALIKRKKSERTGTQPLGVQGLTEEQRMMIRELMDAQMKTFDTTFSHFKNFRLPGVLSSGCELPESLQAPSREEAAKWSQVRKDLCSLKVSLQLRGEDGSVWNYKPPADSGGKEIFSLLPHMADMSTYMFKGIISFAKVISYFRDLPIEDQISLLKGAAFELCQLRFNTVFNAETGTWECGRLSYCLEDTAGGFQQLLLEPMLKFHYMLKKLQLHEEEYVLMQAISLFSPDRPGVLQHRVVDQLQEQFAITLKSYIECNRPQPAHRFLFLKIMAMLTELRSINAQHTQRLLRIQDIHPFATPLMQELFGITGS

CC1OC(C)OC(C)O1 (stereo not drawn)
active: [13] 42.6 µM
inactive: [1] | [2] | [3] | [4] | [5] | [6] | [7] | [8] | [9] | [10] | [11] | [12] | [13] | [14] | [15] | [16]

SCc1ccco1
active: [1] 62.8 µM | [2] 52 µM
inactive: [3] | [4] | [17] | [6] | [7] | [8] | [18] | [10] | [11] | [16]

O=C(O)C(Br)Br
inactive: [2] | [3] | [4] | [5] | [19] | [17] | [6] | [7] | [8] | [13] | [14] | [16]

O=S(=O)(O)OOS(=O)(=O)O
inactive: [1] | [2] | [3] | [19] | [6] | [7] | [8] | [18] | [9] | [10] | [12] | [16]
